Seven molecules from PubChem BioAssay (NCATS) can be followed below.

Each structure is given as a SMILES string. Results filed as inconclusive are left out. Values without a mark were called inactive. Calls of active or inactive are those of the source. The call rests on the fitted dose curve; in most records, active means well fitted curve in the direction sought with a large enough effect; inconclusive means small, poorly fitted or top-dose-only effect, or another doubt; inactive means no such curve, though single readings can be large; an effect the other way counts as inactive or inconclusive.

In assay [1] the test system is HaCat. Briefly: Cytotoxic Profiling of Annotated Libraries Using Quantitative High-Throughput Screening (AID 1296008). Further: nearly all actives have a fitted effect of over 60% in size. The note with it: Five cell lines viability, CellTiter-Glo ATP luminescence, 48-72 h; max response: hits give low values. A digest of the protocol: (§1)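 Cells exposed to compounds for 48 or 72 hr at 37 degrees Celsius. Viability read as ATP-coupled luminescence with CellTiter-Glo after 10 min at room temperature.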
In general terms: ATP-based viability assays read luminescence as a measure of living cells.

Assay [2] deals with NIH3T3. Described as above. Particulars: Five cell lines viability, CellTiter-Glo ATP luminescence, 48-72 h; max response: hits give low values. A digest of the protocol: as §1
Assay [3] deals with HACAT. Briefly: qHTS assay to identify novel small-molecules to repurpose for Merkel cell carcinoma treatment (AID 1296009). Further: nearly all actives have a fitted effect of over 60% in size. Further: potency means the concentration at half of the fitted maximal effect. The note with it: MCC and control cell lines, CellTiter-Glo viability, 72 h; at 44.8 µM (top of the series) unless noted. In outline: (§2)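 CellTiter-Glo luminescence after 72 hr compound exposure at 37 degree celsius gave cell viability. Libraries NPC and MIPE were run as 8- and 11-point dose responses; RLUs normalized to DMSO (negative) and no-cell (cytotoxicity) controls.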
In general terms: Quantitative high-throughput screening tests each substance at several concentrations.

Another assay deals with MCC-13. The assay is described as above. The note with it: MCC and control cell lines, CellTiter-Glo viability, 72 h; series mostly up to 46 µM. In outline: as §2
For another assay, the system named is MCC-26. The assay is described as above. Particulars: MCC and control cell lines, CellTiter-Glo viability, 72 h; series mostly up to 46 µM. In outline: as §2
A further assay relates to MKL-1. Described as above. Particulars: MCC and control cell lines, CellTiter-Glo viability, 72 h; series mostly up to 46 µM. A digest of the protocol: as §2
In a further assay the test system is MKL-2. The description is as above. Particulars: MCC and control cell lines, CellTiter-Glo viability, 72 h; series mostly up to 46 µM. In outline: as §2
In assay [4] the test system is NIH3T3. The assay is described as above. The note with it: MCC and control cell lines, CellTiter-Glo viability, 72 h; at 44.8 µM (top of the series) unless noted. In outline: as §2
Another assay deals with UISO. The description is as above. Particulars: MCC and control cell lines, CellTiter-Glo viability, 72 h; series mostly up to 46 µM. A digest of the protocol:
as §2

In a further assay the test system is WaGa. Described as above. Particulars: MCC and control cell lines, CellTiter-Glo viability, 72 h; series mostly up to 46 µM. A digest of the protocol:
as §2

A further assay relates to C33A. Nature of the assay: Primary qHTS to identify gynecologic anti-cancer compounds using libraries of approved drugs and bioactive compounds (AID 1345084). Further: nearly all actives have a fitted effect of over 55% in size. Particulars: Gynecologic cancer cell panel viability, ATPlite luminescence, 48 h; series mostly up to 57.5 µM. In outline:
(§3)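 ATP-based viability (ATPlite), 1,000 cells/well, 16 h pre-incubation, 48 h compound at 37 C, 5% CO2, 15 min RT before read.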

Another assay deals with CAOV3. Described as above. The note with it: Gynecologic cancer cell panel viability, ATPlite luminescence, 48 h; series mostly up to 57.5 µM. In outline: as §3
The subject of the next assay is CASKI. Described as above. The note with it: Gynecologic cancer cell panel viability, ATPlite luminescence, 48 h; series mostly up to 57.5 µM. In outline:
as §3

The next assay concerns Es-2. The description is as above. The note with it: Gynecologic cancer cell panel viability, ATPlite luminescence, 48 h; series mostly up to 57.5 µM. A digest of the protocol: as §3
The subject of another assay is HeLa. The description is as above. The note with it: Gynecologic cancer cell panel viability, ATPlite luminescence, 48 h; series mostly up to 57.5 µM. In outline: as §3
The test system of a further assay is Hek293T. The assay is described as above. Particulars: Gynecologic cancer cell panel viability, ATPlite luminescence, 48 h, control line for the selectivity index; series mostly up to 57.5 µM. In outline:
as §3

For a further assay, the system named is JEG-3. The assay is described as above. Particulars: Gynecologic cancer cell panel viability, ATPlite luminescence, 48 h; series mostly up to 57.5 µM. In outline: as §3
For the next assay, the system named is OV90. Described as above. Particulars: Gynecologic cancer cell panel viability, ATPlite luminescence, 48 h; series mostly up to 57.5 µM. A digest of the protocol: as §3
On the % scale 0 is the no-effect control and ±100 the full control effect.

For the molecule `Cc1coc2ccccc2c1=O`, the molecule was classed as inactive in the assay with HaCat [1], in the assay with NIH3T3 [2], in the assay with HACAT [3] and with NIH3T3 [4]. Also, the Potency entry with MCC-13, with MCC-26, with MKL-1, in the assay with MKL-2, with UISO and with WaGa was “inactive” each time. Further, the Potency entry with C33A, in the assay with CAOV3, in the assay on CASKI, with Es-2, in the assay on HeLa and in the assay with Hek293T was “inactive” throughout. Moreover, the Potency result in the assay with JEG-3 and with OV90 was “inactive” in each case.

Take `N#CC1(c2ccc(F)cc2)CCC(=O)CC1`: the molecule was classed as inactive in the assay on HaCat [1], in the assay on NIH3T3 [2], with HACAT [3] and in the assay with NIH3T3 [4]. For the same molecule, the Potency result in the assay with MCC-13, with MCC-26, with MKL-1, with MKL-2, in the assay on UISO and in the assay on WaGa was “inactive” throughout. For the same molecule, the Potency entry in the assay on C33A, in the assay on CAOV3, with CASKI, with Es-2, in the assay with HeLa and with Hek293T was “inactive” throughout. Further, the Potency result in the assay with JEG-3 and in the assay with OV90 was “inactive” throughout.

As for `CO/N=C(\C(=O)O)c1csc(NC(=O)CCl)n1`, the call in the assay on HaCat [1], in the assay on NIH3T3 [2], in the assay on HACAT [3] and with NIH3T3 [4] was inactive. In addition, the Potency entry in the assay on MCC-13, in the assay on MCC-26, in the assay with MKL-1, in the assay with MKL-2, with UISO and in the assay with WaGa was “inactive” throughout. The Potency result in the assay on C33A, in the assay on CAOV3, in the assay with CASKI, in the assay on Es-2, in the assay on HeLa and with Hek293T was “inactive” throughout. The Potency entry with JEG-3 and in the assay on OV90 was “inactive” throughout.

As to `CCCC(=O)OCOC(=O)C1=C(C)NC(C)=C(C(=O)OC)C1c1cccc(Cl)c1Cl` (stereo not drawn), the result with HaCat [1] and in the assay on HACAT [3] was inactive. Moreover, the max response with NIH3T3 [2] is 0.493%. The Potency result in the assay with MCC-13, with MCC-26, in the assay on MKL-1, in the assay with MKL-2, in the assay with UISO and with WaGa was “inactive” in each case. Further, the Potency result in the assay on C33A, in the assay on CAOV3, in the assay on CASKI, in the assay with Es-2, with HeLa and in the assay with Hek293T was “inactive” each time. Further, the Potency entry with JEG-3 and in the assay with OV90 was “inactive” each time.

Take `O=C1CC2(CCCC2)CC(=O)N1`: the outcome in the assay on HaCat [1], in the assay on NIH3T3 [2], in the assay on HACAT [3] and in the assay on NIH3T3 [4] was inactive. In addition, the Potency entry with MCC-13, in the assay with MCC-26, with MKL-1, in the assay on MKL-2, in the assay on UISO and with WaGa was “inactive” in each case. The Potency entry in the assay on C33A, in the assay with CAOV3, in the assay on CASKI, in the assay on Es-2, in the assay on HeLa and in the assay on Hek293T was “inactive” each time. Also, the Potency entry in the assay with JEG-3 and with OV90 was “inactive” in each case.

Regarding `Cc1oc(=O)oc1COC(=O)[C@@H]1N2C(=O)[C@@H](NC(=O)[C@H](N)c3ccccc3)[C@H]2SC1(C)C`, the outcome in the assay on HaCat [1] and in the assay on HACAT [3] was inactive. In addition, in the assay on NIH3T3 [2], the max response was -3.48%. The Potency result in the assay with MCC-13, in the assay on MCC-26, in the assay with MKL-1, with MKL-2, in the assay on UISO and in the assay on WaGa was “inactive” in each case. Further, the Potency result in the assay with C33A, in the assay with CAOV3, in the assay with CASKI, with Es-2, with HeLa and with Hek293T was “inactive” throughout. Besides, the Potency result in the assay on JEG-3 and in the assay with OV90 was “inactive” in each case.

Consider `CC(=O)N1CCN(c2ccc(O)cc2)CC1`, for which the molecule was called inactive with HaCat [1], in the assay on NIH3T3 [2], in the assay with HACAT [3] and in the assay with NIH3T3 [4]. Further, the Potency result with MCC-13, with MCC-26, in the assay on C33A, in the assay on CAOV3, with CASKI and with Es-2 was “inactive” each time. Besides, the Potency result in the assay with HeLa, with Hek293T, in the assay with JEG-3 and with OV90 was “inactive” throughout. Further, the Potency is 8.41 µM (active) in the assay with MKL-1, 7.5 µM (active) in the assay on MKL-2 and 23.7 µM (active) in the assay on WaGa.
